Assay results taken from PubChem BioAssay AID1259309 (ICCB-Longwood Screening Facility, Harvard Medical School, 2017).
Values joined by “and” are separate entries in the source; they are usually repeats but may differ in a detail not shown here. Equal values may be shown once. The campaign covered roughly 330,000 compounds. About 1,800 (0.55%) were called active. Rule as the data show it: active = growth inhibition above about 68%; inactive = the rest. What follows is part of a selection rich in actives, with near analogues and random picks from the rest.

Assay: growth inhibition of ugtP-null S. aureus, primary screen, RN4220 ugtP deletion, OD600 (AID 1259309);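 also: plate controls were untreated wells for no effect and antibiotic for full effect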
Details: 16 h, active compounds read high

With `Cc1nn(-c2ccccc2)c(C)c1C=NNC(=O)c1cc(-c2ccc(Br)s2)[nH]n1` as the compound, how does the growth inhibition read?
Its growth inhibition is -11.7% (inactive).

For `CCOC(=O)C1(CCOc2ccccc2)CCN(Cc2cc(OC)cc(OC)c2)CC1`, which growth inhibition is on record?
Its growth inhibition is 2.42% (inactive).

For `COc1ccc(-c2nnc(NC(=O)CS(=O)(=O)c3ccc(Cl)cc3)o2)c(OC)c1`, which growth inhibition is on record?
Its growth inhibition is 46.4% (inactive).

Which growth inhibition does the source give for `C/C(C=NNC(=O)CSc1nc2ccccc2n1C)=C\c1ccco1` here?
Its growth inhibition is 3.58% (inactive).

For `COc1ccccc1NC(=S)N1CCN(c2ccc(F)cc2)CC1`, which growth inhibition is on record?
Its growth inhibition is 6.45% (inactive).

With `CCCc1noc2c1C(=NO)CCC2` as the compound, how does the growth inhibition read?
Its growth inhibition is 0.229% (inactive).

Which growth inhibition does the source give for `COc1cc(C(=O)NN=Cc2cc([N+](=O)[O-])cs2)cc(OC)c1OC` here?
Its growth inhibition is 2.4% (inactive).

For `CC(=O)C(=NNc1ccccc1)Sc1nnc(-c2ccccc2)n1-c1ccccc1`, which growth inhibition is on record?
Its growth inhibition is -0.945% (inactive).

For `O=C(/C=C/c1ccco1)NC(=S)Nc1ccccc1Br`, which growth inhibition is on record?
The growth inhibition was 90.7% (active).

For `CCCC1CCCCC=CCCCC(=O)OCCN1C(=O)OC(C)(C)C` (stereo not drawn), which growth inhibition is on record?
The growth inhibition was -29.8% (inactive) and -2.83% (inactive).

Which growth inhibition does the source give for `CC1CN(C(C)CO)C(=O)c2cc(NS(=O)(=O)c3ccccc3)ccc2OC1CN(C)C(=O)Nc1ccc2c(c1)OCO2` (stereo not drawn) here?
The growth inhibition was 1.83% (inactive).

For `O=C(CNC(=O)c1ccc(-c2ccccc2)cc1)OCc1ccc(Cl)cc1`, which growth inhibition is on record?
Its growth inhibition is 19.4% (inactive).

For `Cc1ccc(C(=O)NCC(=O)NN=Cc2cccs2)cc1[N+](=O)[O-]`, which growth inhibition is on record?
The growth inhibition was 4.96% (inactive).

For `COc1ccc(-c2cc3ncccc3cn2)cc1`, which growth inhibition is on record?
Its growth inhibition is 7.34% (inactive).

For `CCOc1ccc(-c2c(C(=O)NN=C(C)c3ccccc3OC)nnn2-c2nonc2N)cc1`, which growth inhibition is on record?
Its growth inhibition is 7.28% (inactive).

Which growth inhibition does the source give for `CC(CC(=O)N1CCN(C=O)CC1)=NNC(=O)c1ccc(Cl)cc1` here?
The growth inhibition was 3.18% (inactive).

With `O=C(NCc1ccc2c(c1)OCO2)c1c(-c2ccsc2)sc2ccccc12` as the compound, how does the growth inhibition read?
Its growth inhibition is 13.5% (inactive).

For `CCCCNC(=S)N(C)N=Cc1c(F)c(F)c(F)c(F)c1F`, which growth inhibition is on record?
Its growth inhibition is 4.66% (inactive).

With `O=c1[nH]ncc(NN=Cc2cccnc2)c1Cl` as the compound, how does the growth inhibition read?
Its growth inhibition is 8.44% (inactive).

With `COc1cc(C(=O)NCC(=O)NN=C(C)Cc2ccccc2)cc(OC)c1OC` as the compound, how does the growth inhibition read?
The growth inhibition was 1.68% (inactive).

With `COc1ccc2sc(-c3ccc(S(C)(=O)=O)cc3)c(C#Cc3cncn3C)c2c1` as the compound, how does the growth inhibition read?
Its growth inhibition is -24.1% (inactive).

For `CC[C@@]12C(=O)N(c3ccccc3)C(=O)N1C(c1cccc(C)c1)C1C(=O)N(Cc3ccccc3)C(=O)C12` (stereo partly drawn), which growth inhibition is on record?
The growth inhibition was 3.88% (inactive).

For `Cc1ccc(C(=O)NNC(=O)C(C)Oc2ccc3ccccc3c2)o1` (stereo not drawn), which growth inhibition is on record?
The growth inhibition was 8% (inactive).

For `NC1=NCC(Cc2ccc(O)cc2)N1CCc1cccc(F)c1` (stereo not drawn), which growth inhibition is on record?
Its growth inhibition is 4.31% (inactive) and -0.973% (inactive).

With `COC(=O)Cc1ccc(OCC(=O)NC2CCCC2)cc1` as the compound, how does the growth inhibition read?
The growth inhibition was 5.86% (inactive).

With `N#CC(=NNc1ccc(Cl)cc1)C(=O)c1ccccc1` as the compound, how does the growth inhibition read?
The growth inhibition was 99.4% (active).

For `CS(=O)(=O)c1ccc(CNC(=O)[C@]2(C(F)(F)F)CC(CCc3ccccc3)CCCO2)cc1` (stereo partly drawn), which growth inhibition is on record?
Its growth inhibition is -0.803% (inactive).

With `O=C(Nc1ccccc1)Oc1cccc2cccnc12` as the compound, how does the growth inhibition read?
The growth inhibition was 99.7% (active).

Which growth inhibition does the source give for `COc1ccc(-c2csc3ncnc(N4CCN(S(=O)(=O)c5cccc(F)c5)CC4)c23)cc1` here?
The growth inhibition was -16.7% (inactive).

For `CC(=NOCC(=O)OCC(=O)Nc1cc(S(C)(=O)=O)ccc1Cl)c1ccc2c(c1)OCO2`, which growth inhibition is on record?
Its growth inhibition is 4.9% (inactive).

Which growth inhibition does the source give for `Cn1c(SCC(=O)NN=Cc2ccc([N+](=O)[O-])s2)nnc1-c1ccccc1` here?
The growth inhibition was 100% (active).

Which growth inhibition does the source give for `COC(=O)C1=C(c2ccc3ccccc3c2)CC2CCC1N2C(=O)NCc1ccc(F)cc1` (stereo not drawn) here?
The growth inhibition was 12% (inactive).

For `CC=C(C)C(=O)Nc1cccc(C2=NOC3(C2)CC(C(N)=O)N(C(=O)c2ccc(OC)cc2)C3)c1` (stereo not drawn), which growth inhibition is on record?
The growth inhibition was 0.227% (inactive).

With `CN1CCN(N=Cc2ccc(-c3ccc([N+](=O)[O-])cc3Cl)o2)CC1` as the compound, how does the growth inhibition read?
The growth inhibition was 3.66% (inactive).

For `CCOc1cc(C=NNC(=O)c2cccc(S(=O)(=O)N3CCOCC3)c2)ccc1OCC(=O)N(C)C`, which growth inhibition is on record?
The growth inhibition was 7.71% (inactive).

With `Cc1cc(C)n(C(=O)CCNC(=O)c2ccccc2Cl)n1` as the compound, how does the growth inhibition read?
The growth inhibition was -2.2% (inactive).

With `CC(C)(C)Oc1ncc(Br)c(OC(C)(C)C)n1` as the compound, how does the growth inhibition read?
Its growth inhibition is 2.82% (inactive).

With `COc1ccc(-c2csc3ncnc(N4CCN(S(=O)(=O)c5ccccc5C#N)CC4)c23)cc1` as the compound, how does the growth inhibition read?
Its growth inhibition is 95.8% (active).

Which growth inhibition does the source give for `Cc1ccc(C(=O)/C=C/c2c(C)nn(-c3ccccc3)c2Cl)cc1` here?
Its growth inhibition is -4.9% (inactive).

For `Cc1ccc(OCC(=O)NN=Cc2ccc3c(c2)OCO3)cc1C`, which growth inhibition is on record?
Its growth inhibition is -11% (inactive).

For `O=C(OCc1ccc(-c2ccccc2)cc1)c1cccc(O)c1`, which growth inhibition is on record?
The growth inhibition was 100% (active).

For `O=C(O)c1ccc(NC(=NS(=O)(=O)c2ccc(Cl)cc2)c2ccccc2)cc1`, which growth inhibition is on record?
Its growth inhibition is 4.64% (inactive).

Which growth inhibition does the source give for `Cc1ccc(-c2csc(-c3c[nH]c4ccccc34)n2)cc1` here?
The growth inhibition was 89.5% (active).

For `COc1ccc(C=NNC(=O)CCc2n[nH]c(=O)[nH]c2=O)cc1OC`, which growth inhibition is on record?
The growth inhibition was -0.0548% (inactive).

With `O=C(NN=Cc1cccs1)c1cnccn1` as the compound, how does the growth inhibition read?
The growth inhibition was 1.82% (inactive).

Which growth inhibition does the source give for `CC(=O)c1cnc(-c2ccccc2)s1` here?
Its growth inhibition is -8.03% (inactive).

Which growth inhibition does the source give for `CC(C)CC(=O)NC(=S)Nc1ccc(F)cc1F` here?
The growth inhibition was 86.4% (active).

Which growth inhibition does the source give for `Cc1cc(N=Nc2ccc3ccccc3c2)ccc1O` here?
The growth inhibition was 100% (active).

For `COc1cc(C=NNC(=O)CC#N)ccc1Oc1nc(Cl)ncc1F`, which growth inhibition is on record?
Its growth inhibition is -1.11% (inactive).

For `CCOc1ccc(C=NNc2cc(N3CCOCC3)nc(C)n2)c(O)c1`, which growth inhibition is on record?
The growth inhibition was 1.85% (inactive).

Which growth inhibition does the source give for `CC(=NNC(=O)c1cc(-c2ccc(Br)s2)[nH]n1)c1ccncc1` here?
Its growth inhibition is -6.85% (inactive).

Which growth inhibition does the source give for `Clc1ccc(Nc2ccc3ccccc3n2)cc1` here?
Its growth inhibition is -34.6% (inactive).

With `CCCCCn1c(=O)c(C(=O)NCc2ccccc2)c(O)c2ccccc21` as the compound, how does the growth inhibition read?
The growth inhibition was 44.1% (inactive).

For `COc1cccc(C=NNC(=O)c2ccccc2NC(=O)c2ccco2)c1OC`, which growth inhibition is on record?
The growth inhibition was 17.5% (inactive).

Which growth inhibition does the source give for `Cc1ccc(C=NNC(=O)CSc2nc3ccccc3n2C)s1` here?
Its growth inhibition is 0.402% (inactive).

With `COc1cccc(-c2nnc(NC(=O)c3ccc(S(=O)(=O)N(CC(C)C)CC(C)C)cc3)o2)c1` as the compound, how does the growth inhibition read?
Its growth inhibition is 100% (active).

Which growth inhibition does the source give for `CCCC(C#Cc1ccc(N(C)C)cc1)=C1c2ccccc2C(=O)N1c1ccccc1` here?
Its growth inhibition is 13.2% (inactive).

With `CC(=NNc1nc(-c2ccc(Cl)cc2)cs1)c1cccs1` as the compound, how does the growth inhibition read?
Its growth inhibition is -2.32% (inactive).
